Records with an inconclusive call do not appear. Active and inactive are the calls of the source. Calls follow the shape of the dose curve; as a rule, active = well fitted curve in the direction sought with a large enough effect; inconclusive = small, poorly fitted or top-dose-only effect, or another doubt; inactive = no such curve, though single readings can be large; an effect the other way counts as inactive or inconclusive.
What was measured:
[1] = qHTS of pediatric cancer cell lines to identify multiple opportunities for drug repurposing: Primary screen for U-2 OS cells (AID 1347096); also: nearly all actives have a fitted effect of over 50% in size; also: potency is read from the fitted curve at half-maximal effect
Procedure, shortened: (§1)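 Cells (500-1,000/well) rested 5 h, then received compounds for 48 h; metabolically active cells were measured by CellTiter-Glo luminescence. Final concentrations spanned up to 46 µM (MIPE, 11-point) or 0.59 nM-46 µM (NPC, 8-point) in primary screens, 11-point in follow-ups.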

[2] = qHTS of pediatric cancer cell lines to identify multiple opportunities for drug repurposing: Primary screen for Saos-2 cells (AID 1347097); also: nearly all actives have a fitted effect of over 40% in size; also: potency is read from the fitted curve at half-maximal effect
Procedure, shortened: (§2)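 ATP-based luminescence (CellTiter-Glo) quantifies viability after a 48-hour exposure. Compounds are dosed across 8 or 11 final concentrations; DMSO and 2.3 µM bortezomib serve as controls.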

[3] = qHTS of pediatric cancer cell lines to identify multiple opportunities for drug repurposing: Primary screen for SK-N-SH cells (AID 1347098); also: nearly all actives have a fitted effect of over 65% in size; also: potency is read from the fitted curve at half-maximal effect
Procedure, shortened: as §1

[4] = qHTS of pediatric cancer cell lines to identify multiple opportunities for drug repurposing: Primary screen for NB1643 cells (AID 1347099); also: nearly all actives have a fitted effect of over 50% in size; also: potency is read from the fitted curve at half-maximal effect
Procedure, shortened: as §2

[5] = qHTS of pediatric cancer cell lines to identify multiple opportunities for drug repurposing: Primary screen for LAN-5 cells (AID 1347100); also: potency is read from the fitted curve at half-maximal effect
Procedure, shortened: as §1

[6] = qHTS of pediatric cancer cell lines to identify multiple opportunities for drug repurposing: Primary screen for Rh18 cells (AID 1347102); also: nearly all actives have a fitted effect of over 65% in size; also: potency is read from the fitted curve at half-maximal effect
Procedure, shortened: as §1

[7] = qHTS of pediatric cancer cell lines to identify multiple opportunities for drug repurposing: Primary screen for OHS-50 cells (AID 1347103); also: nearly all actives have a fitted effect of over 40% in size; also: potency is read from the fitted curve at half-maximal effect
Procedure, shortened: as §1

[8] = qHTS of pediatric cancer cell lines to identify multiple opportunities for drug repurposing: Primary screen for MG 63 (6-TG R) cells (AID 1347105); also: nearly all actives have a fitted effect of over 50% in size; also: potency is read from the fitted curve at half-maximal effect
Procedure, shortened: as §2

[9] = qHTS of pediatric cancer cell lines to identify multiple opportunities for drug repurposing: Primary screen for control Hh wild type fibroblast cells (AID 1347106); also: nearly all actives have a fitted effect of over 55% in size; also: potency is read from the fitted curve at half-maximal effect
Procedure, shortened: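 Viability after 48 h compound treatment at 37C, 500-1,000 cells/well, read as ATP luminescence with CellTiter-Glo. Primary screens used 11-point (MIPE, 0.78 nM-46 µM) or 8-point (NPC, 0.59 nM-46 µM) final concentrations; follow-up screens used 11-point dilutions.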

[10] = qHTS of pediatric cancer cell lines to identify multiple opportunities for drug repurposing: Primary screen for Rh30 cells (AID 1347107); also: nearly all actives have a fitted effect of over 75% in size; also: potency is read from the fitted curve at half-maximal effect
Procedure, shortened: as §1

[11] = qHTS of pediatric cancer cell lines to identify multiple opportunities for drug repurposing: Primary screen for Rh41 cells (AID 1347108); also: nearly all actives have a fitted effect of over 70% in size; also: potency is read from the fitted curve at half-maximal effect
Procedure, shortened: as §2

[12] = qHTS of pediatric cancer cell lines to identify multiple opportunities for drug repurposing: Confirmatory screen for NB1643 cells (AID 1347109); also: nearly all actives have a fitted effect of over 45% in size; also: potency is read from the fitted curve at half-maximal effect
Procedure, shortened: as §1

[13] = qHTS of pediatric cancer cell lines to identify multiple opportunities for drug repurposing: Confirmatory screen for A673 cells (AID 1347110);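 also: cells exposed to compound for 48 h before the viability read; nearly all actives have a fitted effect of over 65% in size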; also: potency is read from the fitted curve at half-maximal effect
Procedure, shortened: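 qHTS titration format: primary MIPE 0.78 nM-46 µM (11 pts), NPC 0.59 nM-46 µM; confirmation 11 pts. 48 h, CTG luminescence.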

[14] = qHTS of pediatric cancer cell lines to identify multiple opportunities for drug repurposing: Confirmatory screen for BT-12 cells (AID 1347112); also: nearly all actives have a fitted effect of over 55% in size; also: potency is read from the fitted curve at half-maximal effect
Procedure, shortened: as §1

[15] = qHTS of pediatric cancer cell lines to identify multiple opportunities for drug repurposing: Confirmatory screen for BT-37 cells (AID 1347117); also: nearly all actives have a fitted effect of over 55% in size; also: potency is read from the fitted curve at half-maximal effect
Procedure, shortened: as §1

[16] = qHTS of pediatric cancer cell lines to identify multiple opportunities for drug repurposing: Confirmatory screen for TC32 cells (AID 1347118);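 also: cells exposed to compound for 48 h before the read; nearly all actives have a fitted effect of over 65% in size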; also: potency is read from the fitted curve at half-maximal effect
Procedure, shortened: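 qHTS, TC32, 48 h drug treatment, CellTiter-Glo luminescence as a proxy for metabolically active cells; primary top concentration 46 µM (MIPE 11-pt, NPC 8-pt); confirmatory 11-pt.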

[17] = qHTS of pediatric cancer cell lines to identify multiple opportunities for drug repurposing: Primary screen for RD cells (AID 1347104); also: nearly all actives have a fitted effect of over 55% in size; also: potency is read from the fitted curve at half-maximal effect
Procedure, shortened: as §2

[18] = qHTS of pediatric cancer cell lines to identify multiple opportunities for drug repurposing: Confirmatory screen for DAOY cells (AID 1347114); also: nearly all actives have a fitted effect of over 65% in size; also: potency is read from the fitted curve at half-maximal effect
Procedure, shortened: (§3)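 Viability measured as metabolically active cells via CellTiter-Glo luminescence following 48 hours of compound exposure, 11-point dilutions in confirmatory testing. 500-1,000 cells/well plated 5 hours before dosing; controls were DMSO and 2.3 µM bortezomib.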

[19] = qHTS of pediatric cancer cell lines to identify multiple opportunities for drug repurposing: Confirmatory screen for SJ-GBM2 cells (AID 1347116); also: nearly all actives have a fitted effect of over 60% in size; also: potency is read from the fitted curve at half-maximal effect
Procedure, shortened: as §3

[20] = qHTS of pediatric cancer cell lines to identify multiple opportunities for drug repurposing: Primary screen for BT-12 cells (AID 1347101); also: nearly all actives have a fitted effect of over 25% in size
Procedure, shortened: as §1

Measured: Potency

C[C@@H]1[C@H](O)[C@@H](C)C=CC=CCCC=CC=CC=CC=C[C@H](O[C@H]2O[C@@H](C)[C@H](O)[C@@H](N)[C@@H]2O)CC2O[C@](O)(C[C@@H](O)[C@H](O)CC[C@@H](O)C[C@@H](O)C[C@@H](O)CC(=O)O[C@H]1C)C[C@H](O)[C@H]2C(=O)O
inactive: [1] | [2] | [3] | [4] | [5] | [6] | [7] | [8] | [9] | [10] | [11]

C[C@@H]1CC[C@@]2(OC1)O[C@H]1C[C@H]3[C@@H]4CC=C5C[C@@H](O[C@@H]6O[C@H](CO)[C@@H](O[C@@H]7O[C@@H](C)[C@H](O)[C@@H](O)[C@@H]7O)[C@H](O)[C@@H]6O[C@@H]6O[C@@H](C)[C@H](O)[C@@H](O)[C@@H]6O)CC[C@]5(C)[C@@H]4CC[C@]3(C)[C@@H]1[C@H]2C
active: [1] 9.35 µM | [2] 5.9 µM | [3] 12.1 µM | [4] 5.9 µM | [5] 3.72 µM | [6] 4.18 µM | [7] 4.32 µM | [8] 2.96 µM | [10] 11.8 µM | [11] 14.8 µM | [12] 4.14 µM | [13] 6.57 µM | [14] 9.27 µM | [15] 5.22 µM | [16] 4.14 µM
inactive: [9]

O=[N+]([O-])c1cc([N+](=O)[O-])c2ccccc2c1
not listed: [12] | [13] | [14] | [15] | [16] | [18] | [19] | [20]
inactive: all other assays above

OCCCBr
not listed: [12] | [13] | [14] | [15] | [16] | [18] | [19] | [20]
inactive: all other assays above

CCOCCOC(C)=O
inactive: [1] | [2] | [3] | [4] | [5] | [6] | [7] | [17] | [8] | [9] | [11]

C[C@@]12OC(=O)[C@]1([C@@H](O)[C@@H]1C=CCCC1)NC(=O)[C@H]2CCCl
active: [1] 0.235 µM | [2] 0.0372 µM | [3] 0.171 µM | [4] 0.0743 µM | [5] 0.0526 µM | [6] 0.0526 µM | [7] 0.0685 µM | [17] 0.0526 µM | [8] 0.0296 µM | [9] 0.0935 µM | [11] 0.059 µM | [12] 1.04 µM | [13] 0.585 µM | [14] 2.93 µM | [18] 0.657 µM | [19] 0.737 µM

CC(C)N(CCNC(=O)CN1CCCC1=O)C(C)C
not listed: [12] | [13] | [14] | [15] | [16] | [18] | [19] | [20]
inactive: all other assays above

CCC(=O)OC1CCC2C3CCC4=CC(=O)CC[C@@]4(C)C3CC[C@]12C (some centres undefined)
not listed: [7] | [16] | [17]
inactive: all other assays above

COCC1(CO)C(=O)C2CCN1CC2 (centres undefined)
inactive: [1] | [6] | [17] | [9]
active: [2] 8.33 µM | [3] 1.08 µM | [4] 5.9 µM | [5] 0.833 µM | [7] 3.85 µM | [8] 18.7 µM | [11] 20.9 µM

CSCC[C@@H](NC(=O)[C@@H](Cc1ccccc1)NC(=O)CNC(=O)CNC(=O)[C@@H](N)Cc1ccc(O)cc1)C(=O)O
inactive: [1] | [2] | [3] | [4] | [5] | [6] | [7] | [8] | [9] | [10] | [11]

O=C1CCC[C@@H]2[C@H]3CCCN4CCC[C@@H](CN12)[C@@H]34
inactive: [1] | [2] | [3] | [4] | [5] | [6] | [7] | [17] | [8] | [9] | [11]

C#C[C@]1(O)C=C[C@@H]2[C@@H]3CCC4=CC(=O)CC[C@@H]4[C@H]3CC[C@@]21CC
active: [4] 8.33 µM
inactive: [1] | [2] | [3] | [5] | [6] | [7] | [8] | [9] | [10] | [11]

O=C(Nc1ccccc1-c1ccc(Cl)cc1)c1cccnc1Cl
inactive: [1] | [2] | [3] | [4] | [5] | [6] | [8] | [9] | [10] | [11]

CCCC[N+]1(C)[C@H]2CC(OC(=O)[C@H](CO)c3ccccc3)C[C@H]1[C@H]1O[C@H]12 (some centres undefined)
not listed: [12] | [13] | [14] | [15] | [16] | [18] | [19] | [20]
inactive: all other assays above

COc1cccc2c1[C@]13CCN(CC4CC4)[C@H](C2)[C@]1(OC)CCC(=O)C3
inactive: [1] | [2] | [3] | [4] | [5] | [6] | [7] | [8] | [9] | [11]

CCC1(CCC(C)C)C(=O)NC(=O)NC1=O
inactive: [1] | [2] | [3] | [4] | [5] | [6] | [7] | [8] | [9] | [10] | [11]

Cc1ccccc1-n1c(Cn2cnc3c(N)ncnc32)nc2cccc(C)c2c1=O
inactive: [12] | [13] | [14] | [19] | [15] | [16]
active: [1] 14.8 µM | [2] 0.132 µM | [3] 8.57 µM | [4] 0.59 µM | [5] 0.264 µM | [6] 1.05 µM | [7] 0.0611 µM | [8] 0.148 µM | [11] 0.59 µM

Source: PubChem BioAssay (NCATS)
